OTUD3 block: blocks human OTUD3 ubiquitin-rhodamine cleavage. Q5T2D3. purified OTUD3, Ub-rhodamine fluorescence, 2 h. inhibition, % at 25 µM. 47,000 compounds, 0.7% hits. AID 1645858
Target sequence (Q5T2D3 whole entry, looked up): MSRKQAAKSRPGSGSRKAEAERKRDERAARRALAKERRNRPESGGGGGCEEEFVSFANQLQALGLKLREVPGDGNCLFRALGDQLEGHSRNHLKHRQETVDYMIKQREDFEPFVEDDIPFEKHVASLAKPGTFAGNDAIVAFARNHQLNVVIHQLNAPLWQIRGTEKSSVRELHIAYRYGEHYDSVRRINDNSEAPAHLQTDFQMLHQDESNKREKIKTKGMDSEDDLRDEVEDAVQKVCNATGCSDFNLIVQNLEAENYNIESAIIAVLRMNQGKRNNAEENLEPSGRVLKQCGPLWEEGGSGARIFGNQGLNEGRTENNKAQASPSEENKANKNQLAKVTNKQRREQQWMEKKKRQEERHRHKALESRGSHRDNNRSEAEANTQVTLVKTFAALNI
USP30 inh: inhibitors of human USP30 deubiquitinase; purified USP30, Ub-rhodamine cleavage fluorescence; Q70CQ3; 47,000 compounds, 5.3% hits; inhibition, % at 25 µM; AID 1645860
USP17 block: inhibitors of human USP17 deubiquitinase. A8MUK1. 47,000 compounds, 6.5% hits. purified USP17, Ub-rhodamine cleavage fluorescence, 3 h. inhibition, % at 50 µM. AID 1645855
USP28 inh: inhibitors of human USP28 deubiquitinase | 47,000 compounds, 3% hits | inhibition, % at 25 µM | Q96RU2 | purified USP28, Ub-rhodamine cleavage fluorescence, 30 min
An asterisk follows results filed as active; x = not tested or not shown. Most compounds without a hit are left out; they make up all but 11% or so of the library. Cut-off read from the data, not from the text of the source: active = inhibition above about 30%; inactive = the rest.

SMILES	OTUD3 block	USP30 inh	USP17 block	USP28 inh
COc1ccc(S(=O)(=O)N(Cc2ccc3c(c2)CCO3)C2CC2)cc1	13	13	18	0
COC(=O)C1CCN(C(=O)CC[C@H]2CNC(=O)[C@@H]3[C@@H](CCN3C3CCCCC3)N2C)CC1	9	-13	-50	31*
CC1(C)Cc2c(sc3nc(SCc4ccccc4)nc(SCC(=O)Nc4nccs4)c23)CO1	3	-11	-17	-5
O=C(Nc1ccc(F)cc1)Nc1ccc2ccccc2n1	5	31*	18	10
Cc1cccc(-n2cnc(C(=O)NCc3ccc(F)cc3)c2)n1	8	35*	83*	29
Cc1nc(C)n(CCC(=O)N2CCC3(CC2)CC2(CO3)NC(=O)c3ccccc3N2)n1 (stereo not drawn)	7	-57	8	8
O=C(O)c1ccc2c(=O)n3c(nc2c1)/C(=C/c1ccc2c(c1)OCCO2)CC3	4	-35	-28	5
O=C1COc2ccc(C(=O)COC(=O)c3ccc4ccccc4n3)cc2N1	-62	-195	44*	-44
O=S(=O)(c1ccc(Cl)cc1)c1cnc2ccccc2c1N1CCCC1	0	10	-3	0
O=C(NC(Cc1ccccc1)c1nc2ccccc2[nH]1)c1ccccc1-c1ccccc1 (stereo not drawn)	-12	-51	40*	-10
CCCc1cc(=O)oc2cc(OCC(=O)NCc3ccccn3)ccc12	15	60*	61*	17
Cn1c(=O)sc2cc(NC(=O)c3ccc(Br)cc3)ccc21	-28	-49	59*	-2
COc1ccccc1-c1cc2n(n1)CCN(C(=O)NC(C)(C)C)C2	-8	-6	-10	-10
CC(C)c1ccc(NC(=O)c2c(-c3ccccc3)nnc3ccccc23)cc1	3	24	8	4
NCC(=O)N1CCCC2(Cc3ccccc3CN2S(=O)(=O)c2ccccc2)C1 (stereo not drawn)	16	44*	-9	12
CCCCCC1OC(=O)c2c(C)cccc2Oc2ccc(O)c(CO)c2/C=C/C1O (stereo not drawn)	20	19	23	47*
CC(=O)N1CCCC(c2cncc(N3CC4(CCCCC4)OC3=O)n2)C1 (stereo not drawn)	4	4	-4	-1
Cc1cc(C)c2cc(CN(C(=O)Nc3ccc(F)cc3)C3CCCC3)c(=O)[nH]c2c1	-8	-2	0	-14
O=C1OC2(OC(=O)C(c3ccccc3)C2c2ccccc2)c2ccccc21 (stereo not drawn)	-13	11	5	10
Fc1ccc(-c2cnc(N3CCOCC3)nc2)cc1	1	4	12	1
N#Cc1cccc(C(=O)Nc2ccc([C@H]3OCC(=O)N[C@@H]3CO)cc2)c1	9	37*	39*	5
Cc1ccccc1-c1noc2ncnc(NCCN3CCCCC3C)c12 (stereo not drawn)	15	17	14	11
c1cc(-c2noc([C@@H]3CCCN3CC3CC3)n2)cc(N2CCCC2)n1	0	-21	-1	-6
COc1ccccc1CN1CC[C@H](c2nnc(-c3ccncc3)o2)C1	10	7	-2	12
CCc1nc(N2CCCC2=O)sc1C(=O)Nc1cccc(C)c1	-5	-6	x	49*
SMILES	OTUD3 block	USP30 inh	USP17 block	USP28 inh
O=C(OCC(=O)N1CCC(Cc2ccccc2)CC1)c1ccc2c(c1)S(=O)(=O)N=C1CCCCCN12	7	49*	2	21
O=S(=O)(c1ccc(F)cc1)N1CCCC1c1ccnc(Nc2cnccn2)n1 (stereo not drawn)	12	73*	47*	45*
Cc1c(C)n(-c2ccc(Br)cn2)c2ncnc(NCCCO)c12	1	60*	4	4
COc1ccc(S(=O)(=O)N2CCc3ccccc32)cc1C(=O)Nc1ccc2[nH]c(=O)[nH]c2c1	-4	87*	27	37*
CCn1c(=O)c2ccccc2n(Cc2nc(-c3ccccc3OC)no2)c1=O	6	6	56*	1
COc1ccc(Cl)cc1C(=O)Nc1cnc(N2CCOCC2)nc1	-8	-15	x	-16
Cc1ccc(Nc2c(C#N)c3c(c4nnc(SCC(N)=O)n24)COC(C)(C)C3)cc1	7	-12	-5	1
COCc1ccc(C(=O)N[C@H](C)c2nc3cc(-c4ccc(OC)cc4)ncn3n2)cc1	4	22	8	15
COc1noc(C2CCN(C(=O)NC3CCOCC3)CC2)c1C	-7	-10	0	-2
COc1ccc(OC)c(CC2(NC(=O)c3ccccc3)N=C3C=CC=CN3C2=O)c1 (stereo not drawn)	17	30*	22	-2
Cc1nnc(Sc2cc(C(=O)NCCN3CCCC3)c3ccccc3n2)s1	-7	-12	52*	-9
